Assay results taken from PubChem BioAssay AID588342 (National Center for Advancing Translational Sciences (NCATS), 2011).
Among all 360,000 compounds or so, about 25,000 (6.9%) were called active. About 9% were inconclusive and are not listed. The sample as a whole holds a higher share of actives than the screen did. Unmarked numbers belong to inactive results. The call rests on the fitted dose curve; in most records, active means well fitted inhibition curve with a large enough effect; inconclusive means small, poorly fitted or top-dose-only effect; inactive means flat fitted curve, though single readings scatter.

These compounds were tested against Luciferin 4-monooxygenase (Photinus pyralis) (UniProt P08659) (assay: qHTS profiling assay for firefly luciferase inhibitor/activator using purifed enzyme and Km concentrations of substrates (counterscreen for miR-21 project)). Details: purified FLuc, luminescence inhibition; series mostly up to 57.5 µM; activity change, negative = inhibition: at the top concentration.
Description: MLPCN Grant: 1 R21 NS059478-01 (miR-21 grant) Assay Provider: NCGC NCGC Assay Overview: Firefly (Photinus pyralis) luciferase is one of the most commonly used transcriptional reporters for a number of reasons. It is considered one of the more dynamically responsive reporters -that is, responsive to changes in reporter transcription - as it requires no post-translational modifications and is enzymatically active directly after protein synthesis (Wood, 1998). Additionally, the half-life of the luciferase protein is short relative to other reporter-gene products (Wood, 1995). Whereas reporters with long half-lives potentially allow for increased signal due to accumulation of reporter-gene product, once accumulated in the cell, dynamic changes in reporter-gene expression may be difficult to detect(Fan and Wood, 2007; Almond et al., 2004). It has been shown that wild-type P. pyralis luciferase has a half-life of approximately […] hours in mammalian cells (Thompson et al., 1991). Firefly luciferase reporter-gene assays are also generally considered one of the most sensitive assay types (Wood, 1995; Wood, 1998). Although light produced in a bioluminescence reaction is of lower intensity than that produced during fluorescence emission, this is offset by little to no background light inherent to luminescent assays. Thus the luciferase reporter can be expressed at much lower levels than fluorescent proteins while still providing robust signal. # However, it was initially observed, in 1991, by Thompson et al., that compounds that resemble the substrates of firefly luciferase (FLuc) can act as competitive inhibitors of the enzyme, and that these compounds, upon interaction with luciferase in the cell, can actually stabilize the protein and increase its half-life. Accumulated intracellular FLuc protein can be measured as an increase in luminescence signal, upon addition of detection reagents (which contain high concentrations of FLuc substrates) commonly used in high-throughput screening. In cell-based reporter gene assays that use FLuc as the reporter gene to quantitate the potential influence of a given compound against the target biology, this apparent increase in luminescence can mistakenly be interpreted as identification of a compound that is active against the target of interest. This is the case for the miR-21 FLuc reporter gene assay used to identify inhibitors of the miR-21 pathway (PubChem AID 2289) - compounds of interest will inhibit miR-21 biogenesis/expression or activity, and are identified by causing an increase in luminescence, due to increased FLuc translation. However, FLuc inhibitory compounds that stabilize the FLuc protein will give an identical read-out, making it difficult to distinguish compounds that are active against the target from those active against FLuc. Previous profiling work to determine the prevalence of compounds that affect FLuc enzymatic activity (PubChem AID 411) identified that ~3% of the MLSMR library (then at ~72K) inhibited FLuc. […] Since the MLSMR had grown to ~350K compounds, and since it was expected that a significant percentage of compounds found active in the miR-21 FLuc assay would be FLuc inhibitors, the library was screened for activity against FLuc using a biochemical assay of purified FLuc and KM concentrations of FLuc substrates (D-luciferin and ATP).
NCGC Assay Protocol Summary: Reagents: 50mM Tris acetate, pH 7.5; 10mM Mg acetate; 10uM D-luciferin (Sigma #L9504); 10uM ATP; 0.01% Tween-20; 0.05% BSA; 10nM P. pyralis luciferase (Sigma #L9506) Control compounds used were two known firefly luciferase inhibitors (compounds (2) and (5) in Auld et al., 2010), and DMSO. […]
Further: nearly all actives have a fitted effect of over 55% in size.
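Wherever activity change, negative = inhibition is given: plate controls were vehicle for no effect and reference inhibitor for full effect.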

Chain of Luciferin 4-monooxygenase (Photinus pyralis) (P08659 whole entry, looked up): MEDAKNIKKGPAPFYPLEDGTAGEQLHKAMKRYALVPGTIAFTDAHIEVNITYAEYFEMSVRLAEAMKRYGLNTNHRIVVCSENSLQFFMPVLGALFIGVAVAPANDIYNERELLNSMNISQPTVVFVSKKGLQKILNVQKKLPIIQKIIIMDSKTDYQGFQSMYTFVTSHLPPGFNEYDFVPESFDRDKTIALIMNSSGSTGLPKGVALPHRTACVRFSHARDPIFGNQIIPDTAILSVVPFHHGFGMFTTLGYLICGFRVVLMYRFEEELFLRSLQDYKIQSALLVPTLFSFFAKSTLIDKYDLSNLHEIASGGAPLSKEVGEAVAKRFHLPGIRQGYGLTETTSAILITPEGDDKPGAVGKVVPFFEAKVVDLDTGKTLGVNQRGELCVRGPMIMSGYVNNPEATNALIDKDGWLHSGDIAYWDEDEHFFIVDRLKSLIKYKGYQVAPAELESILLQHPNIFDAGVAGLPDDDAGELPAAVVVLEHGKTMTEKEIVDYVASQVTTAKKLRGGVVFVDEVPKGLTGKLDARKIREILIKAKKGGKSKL

In order of rising “activity change, negative = inhibition” value:
1. Nc1ncc(S(=O)(=O)Nc2ccc(OC(F)(F)F)cc2)cn1  -18.2%
2. Cc1cc(C)cc(NS(=O)(=O)c2ccc(-c3cc(C)no3)s2)c1  -17.8%
3. Cc1c(Cl)cccc1NC(=O)C1CCCN(C(=O)c2cnn(-c3ccccc3)c2-n2cccc2)C1 (centres undefined)  -17.5%
4. CN1/C(=C\C=C2\N=C(c3ccc(F)cc3)OC2=O)C(C)(C)c2ccccc21  -15.8%
5. Cc1nc2c(-c3ccccc3)c(C)nn2c(C)c1CCC(=O)NCCc1ccccc1  -13.9%
6. CC(=O)c1ccc(N2CCN(C3C(=O)c4ccccc4N3C(C)=O)CC2)cc1 (centres undefined)  -11.4%
7. CCOC(=O)Cc1csc(NC(=O)CSc2nc(C)cc(=O)[nH]2)n1  -11%
8. CCc1cc2c(cc3c(=O)n(CC(=O)N4CCN(c5cc(Cl)ccc5C)CC4)nc(CC)n32)s1  -10.4%
9. COc1ccccc1N1CCN(c2ccc(=O)n(CC(=O)NCc3ccc(OC(C)C)cc3)n2)CC1  -8.85%
10. COc1cccc(CNC(=O)C2CCN(S(=O)(=O)c3ccc4c(ccn4C)c3)CC2)c1  -8.5%
11. Cc1ccc(C)c(NC2=NCC(=O)N2c2ccc3c(c2)OCCO3)c1  -7.62%
12. Cn1nc(-c2ccccc2)c(-c2ccccc2)c(C(=O)Nc2ccc(S(N)(=O)=O)cc2)c1=O  -7.51%
13. CCOC(=O)c1cc(-c2ccc(OC)c(S(=O)(=O)Nc3ccc(OC)cc3OC)c2)on1  -6.63%
14. O=C(NC1CC(=O)N(c2ccc(Cl)cc2)C1)C1CCCC1 (centres undefined)  -5.39%
15. Cc1nnc(N/N=C/c2ccccn2)[nH]c1=O  -4.55%
16. Cc1cc(=O)[nH]c(Nc2cccc(Br)c2)n1  -3.47%
17. CC(=O)OC1=C(C(C)=O)N(Cc2ccccc2)S(=O)(=O)c2ccccc21  -2.47%
18. Cc1cc2c(cc3c(SCc4nc(-c5ccccc5)oc4C)nnc(C)n32)o1  -1.75%
19. Cc1ccc2nc(C)cc(N/N=C/c3ccc(F)cc3)c2c1  -1.41%
20. COc1ccccc1-c1noc(CSc2nnc(-c3ccccc3)n2-c2ccc(C)c(C)c2)n1  -0.724%
21. Cc1c(Cl)cccc1NC(=O)CCC(=O)N/N=C/c1ccco1  -0.65%
22. c1cc(-n2cnnn2)ccc1NC1=NCCC1  -0.318%
23. Cc1ccc(C2=N/C(=C\c3ccc(OS(=O)(=O)c4ccc(C)cc4)cc3)C(=O)O2)cc1  -0.259%
24. S=C(NNC(=S)NC1CC2CCC1C2)NC1CC2C=CC1C2 (centres undefined)  -0.235%
25. O=C(CCN1C(=O)C2C3CCC(C3)C2C1=O)Nc1ccc(Cl)cc1Cl (centres undefined)  -0.123%
26. COc1ccc(CCC(=O)N2CCN(S(=O)(=O)c3ccc(OC)cc3)CC2)cc1  0.133%
27. S=C(NNC(=S)NC1CC2C=CC1C2)NC1CC2C=CC1C2 (centres undefined)  0.443%
28. Cc1ccc(S(=O)(=O)CC(=O)Nc2nnc(C)s2)cc1  0.491%
29. CCOc1ccc(S(=O)(=O)Nc2ccc(C(=O)NCCCN3CCCC3=O)cc2)cc1  0.869%
30. Cn1c(=O)c2c(nc(SCC(=O)Nc3ccc(F)cc3)n2Cc2ccccc2)n(C)c1=O  1.13%
31. CC(=O)c1cccc(CN2CCC(CO)(Cc3ccccc3)CC2)c1  1.15%
32. Cc1ccc(NC(=O)c2oc3ccccc3c2NC(=O)Cc2cccs2)cc1  1.25%
33. Cc1ccc(F)cc1S(=O)(=O)Nc1cccc(C(=O)N2CCCC(C(N)=O)C2)c1 (centres undefined)  1.32%
34. Cc1ccc(C(=O)COC(=O)CCN2C(=O)C3C4CC(C(Br)C4Br)C3C2=O)cc1 (centres undefined)  1.77%
35. O=C(Nc1ccccc1C(=O)N1CCCCC1)c1ccco1  2.11%
36. CCN(CC(=O)Nc1ccccc1C(F)(F)F)C(=O)C1CCN(C(=O)Nc2ccccc2)CC1  2.43%
37. CCOC(=O)c1ccc(NC(=O)CCn2cnnn2)cc1  2.52%
38. Cc1ccc(C(=O)Cn2cccn2)cc1  2.73%
39. CCc1cccc(CC)c1NC(=O)Cn1c(=O)c(-c2cc(C)ccc2NC(C)=O)nc2ccccc21  3.12%
40. OCC1(Cc2ccccc2)CCN(Cc2cc3ccccc3o2)CC1  3.73%
41. COc1cccc(NC(=O)N(Cc2cn(C)c3ccccc23)C2CCCCCC2)c1  4.23%
42. CC(CO)N1CCS(=O)(=O)CC1 (centres undefined)  5.19%
43. CC1CCCCC1NC(=O)NC(=O)COC(=O)C1=NN(c2ccccc2)C(=O)CC1 (centres undefined)  5.26%
44. Cc1ccc(S(=O)(=O)NCCSc2ccccc2)cc1[N+](=O)[O-]  6.22%

`CC(C)c1ccc(NC(=S)NC2CC3C=CC2C3)cc1` (centres undefined) was tested, and the Potency was 10.7 µM (active).
With `Cc1cc(=O)[nH]c(N/N=C/c2ccc3c(c2)OCCO3)n1` the Potency was 10.7 µM (active).
For `Cc1cc(=O)[nH]c(N/N=C/c2c(C)nn(-c3ccccc3Cl)c2Cl)n1`, the Potency was 21.3 µM (active).
`CCN(CC)c1ccc(/C=N/Nc2nc(C)cc(=O)[nH]2)cc1` was tested, and the Potency was 19 µM (active).
With `Cc1ccc(C(=O)COC(=O)CCN2C(=O)C3C4CCC(C4)C3C2=O)cc1C` (centres undefined) the Potency was 10.7 µM (active).
For `Cc1ccc(C(=O)Cc2nnc(C)s2)cc1`, the Potency was 9.53 µM (active).
With `CCS(=O)(=O)c1cc([N+](=O)[O-])c(Sc2ccccc2N)s1` the Potency was 4.26 µM (active).
`CC(C)c1csc(CN2CCC(CO)(Cc3ccccc3)CC2)n1` was tested, and the Potency was 6.75 µM (active).
`CS/C(=C\C(=O)c1ccco1)Nc1ccccc1Cl` was tested, and the Potency was 3.79 µM (active).
In the case of `Cc1cccc(C2=N/C(=C/c3cccs3)C(=O)O2)c1`, the Potency is reported as 2.69 µM (active).
